Molecules are shown by their SMILES. The list shows a part of the results. A number with no mark means an inactive call. Calls of active or inactive are those of the source.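 The calls were made as follows: active = mean inhibition across replicates of at least 20% with every single replicate also at 20% or more; inconclusive = mean inhibition at least 20% but some replicate falls below 20%; inactive = mean inhibition under 20% and not all replicates reach it.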

The subject of this test is PglD UDP-4-amino-sugar N-acetyltransferase (Campylobacter jejuni). The test can be described thus: inhibition of C. jejuni PglD N-acetyltransferase – biochemical, DTNB absorbance, single point, cherry-picked samples, confirmation (AID 743156).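 Also: initial rate of CoA release by acetyl transfer from AcCoA to the UDP-4-amino sugar; 0% = median of neutral control wells and 100% = median of positive control wells.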 Conditions: Purified C. jejuni PglD, DTNB absorbance 412 nm; at 20 µM; active compounds read high.
For `CC(=O)Nc1ccc(OC(=O)COc2ccc(Br)cc2)cc1`, the inhibition (commonly the relative decrease from the control value, in per cent) is 1.84%. To `O=C(Nc1ccc(Sc2ccc(Br)cc2)cc1)c1ccco1` belongs 11.2%; to `CCOc1ccc(OCc2ccc(C(=O)N(C)c3ccccc3)o2)cc1`, 1.37%. To `O=C(NCc1ccncc1)C1CCN(C(=O)c2cccc(Cl)c2)CC1` belongs 2.21%; to `CCCOc1ccc(F)cc1-c1cc(C(=O)Nc2ccc(F)cc2)[nH]n1`, 3.61%; to `Cc1ccc(NC(=O)CNCc2ccccn2)cc1S(=O)(=O)N(C)C`, -5.07%. On to `C=CC1=C(C(=O)O)N2C(=O)[C@@H](NC(=O)/C(=N/OCC(=O)O)c3csc(N)n3)[C@H]2SC1`, for which the inhibition is 37.4% (active). With `CC(C)(C)c1ccc(CN2C(=O)c3ccccc3S2(=O)=O)cc1`, the inhibition was 2.98%. Turning to `COc1ccc(NC(=O)C2=NNC(=O)CC2)cc1S(=O)(=O)N1CCCCC1`, the inhibition was -3.63%.

For the compound `CCCCC(=O)Nc1ccc(C(=O)NCCCn2ccnc2)cc1`, the inhibition is -0.586%.

For `O=S1(=O)CC(NCc2ccccc2)C(Nc2ccc(Cl)cc2)C1` (configuration not stated), the inhibition was -7.57%. Turning to `CC(C)CCNC(=O)c1ccc2c(Cl)c3c(nc2c1)CCC3`, the inhibition is 2.89%. To `Cc1ccc(C2=C/C(=C\c3cccnc3)C(=O)O2)cc1` belongs 7.97%; to `CSc1ccc(S(=O)(=O)NCc2ccc(Cl)cc2)cc1`, 3.66%; to `CC(NC(=O)c1ccc(Cl)cc1)C(=O)N1CCCCC1` (configuration not stated), 0.85%. To `C=CCOC(=O)C1=C(C)NC(SCC(=O)OCC)=C(C#N)C1c1ccc(C)cc1` (configuration not stated) belongs 0.793%.

As to `Cc1ccc(S(=O)(=O)N2CCC(C(=O)NCC3CCCO3)CC2)cc1` (configuration not stated), the inhibition was -10.7%.

The record behind these values is PubChem BioAssay AID743156 (Broad Institute, 2013).
